Compound activity from PubChem BioAssay.
M1 ag – human M1 muscarinic receptor agonists, primary screen, Fluo-8 calcium fluorescence, CHO-K1 cells, HTS; CHO-K1 hM1, agonist mode; 0% DMSO, 100% acetylcholine EC100; actives 0.33% (n = 360,000); Muscarinic acetylcholine receptor M1 (Homo sapiens), P11229; activation, % at 3 µM;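 active means activation above the run's mean compound activation plus 3 SD, cut at about 16% in these data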;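 further: peak over basal fluorescence ratio within a 140 s kinetic read after compound addition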
Target sequence (P11229 whole entry, looked up): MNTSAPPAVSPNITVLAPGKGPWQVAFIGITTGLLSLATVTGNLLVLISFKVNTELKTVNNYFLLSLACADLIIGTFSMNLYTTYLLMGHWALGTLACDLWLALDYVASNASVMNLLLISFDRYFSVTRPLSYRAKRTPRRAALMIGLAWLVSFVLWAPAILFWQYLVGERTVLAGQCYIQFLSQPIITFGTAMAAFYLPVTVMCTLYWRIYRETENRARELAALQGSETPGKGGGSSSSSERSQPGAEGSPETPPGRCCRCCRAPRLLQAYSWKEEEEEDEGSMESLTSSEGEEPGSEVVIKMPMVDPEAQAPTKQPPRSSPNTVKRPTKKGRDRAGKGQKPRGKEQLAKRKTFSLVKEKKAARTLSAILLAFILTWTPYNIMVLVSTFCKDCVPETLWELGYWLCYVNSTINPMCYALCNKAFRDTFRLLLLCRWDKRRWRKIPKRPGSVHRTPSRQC
M1 antag – human M1 muscarinic receptor antagonists, primary screen, CHO-K1 cells, Fluo-8 calcium fluorescence, 1536-well; Muscarinic acetylcholine receptor M1 (Homo sapiens), P11229; CHO-K1 hM1, ACh EC80 antagonist; inhibition, % at 3 µM; actives 1.3% (n = 360,000); AID 588852, 2011;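 active means percent inhibition above its own plate's cutoff, namely the mean of that plate's compound wells plus 3 SD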;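 further: peak over basal fluorescence ratio during 140 s after agonist addition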
CHO-K1 Ca antag – nonselective inhibitor or artifact in parental CHO-K1 cells; ATP-induced calcium, Fluo-8 fluorescence; inhibition, % at 3 µM; actives 0.6% (n = 360,000); AID 602250;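 active means inhibition above a per-plate cutoff, the plate's mean sample inhibition plus 3 SD, cut at about 24% in these data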
CHO-K1 Ca PAM – nonselective calcium activators in parental CHO-K1 cells, primary screen, counter-screen for M1 PAM project, cell-based, Fluo-8 calcium fluorescence, full deck, 1536-well. ATP EC20; 0% at ATP EC20, 100% at ATP max. activation, % at 3 µM. actives 0.02% (n = 360,000). AID 602247, 2012;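 active means activation above the run cutoff, the mean activation of all test compounds plus 3 SD, cut at about 40% in these data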;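 further: peak over basal fluorescence ratio in a 140 s read after ATP addition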
M1 PAM – human M1 muscarinic receptor positive allosteric modulators, primary screen, CHO-K1 cells, Fluo-8 calcium fluorescence, 1536-well | Muscarinic acetylcholine receptor M1 (Homo sapiens), P11229 | CHO-K1 hM1, ACh EC20; 0% = ACh EC20, 100% = maximal ACh | activation, % at 3 µM | actives 0.088% (n = 360,000) | AID 588819, 2011; in the data active means activation above about 19%, passing the limit was not always enough
CHO-K1 Ca ag – counter-screen for M1 agonists: effect in parental CHO-K1 cells. Fluo-8 calcium fluorescence; scaled to maximal ATP response, vehicle zero. activation, % at 3 µM. actives 0.48% (n = 360,000). AID 602248, 2012; in the data active means activation above about 15%;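 further: untransfected CHO-K1 host cells lacking M1 receptor as counterscreen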
Hits are given with their value. A selection: hits, their analogues and other compounds. The true share with any hit is near 2.4%.

How did COc1ccc(-c2ccc(CN3C(C(C)C)C(=O)N(Cc4cn(CCC5OCCO5)nn4)CCS3(=O)=O)cc2)cc1 (centres undefined) do in these assays?
M1 ag: inactive; M1 antag: inactive; CHO-K1 Ca antag: inactive; CHO-K1 Ca PAM: inactive; M1 PAM: inactive; CHO-K1 Ca ag: inactive

What do the screens show for `O=C(c1ccc([N+](=O)[O-])cc1Cl)N1CCN(Cc2ccccc2)CC1`?
M1 ag: inactive; M1 antag: inactive; CHO-K1 Ca antag: inactive; CHO-K1 Ca PAM: inactive; M1 PAM: inactive; CHO-K1 Ca ag: inactive

What do the screens show for `CCOc1cc(C)c(S(=O)(=O)Nc2ccc3cn[nH]c3c2)cc1C`?
M1 ag: inactive; M1 antag: 32; CHO-K1 Ca antag: inactive; CHO-K1 Ca PAM: inactive; M1 PAM: inactive; CHO-K1 Ca ag: inactive

How did CCOc1ccc(/C=N/Nc2ccc(C(F)(F)F)cc2[N+](=O)[O-])cc1O do in these assays?
M1 ag: inactive; M1 antag: inactive; CHO-K1 Ca antag: inactive; CHO-K1 Ca PAM: inactive; M1 PAM: inactive; CHO-K1 Ca ag: 18

How did CCN(C(=O)COC(=O)CC1CCCCC1)c1c(N)n(Cc2ccccc2)c(=O)[nH]c1=O do in these assays?
M1 ag: inactive; M1 antag: inactive; CHO-K1 Ca antag: inactive; CHO-K1 Ca PAM: inactive; M1 PAM: inactive; CHO-K1 Ca ag: inactive

Results for CC1(Cc2ccc(Cl)c(Cl)c2)C(=O)Nc2c(Cl)ccc(Cl)c21 (centres undefined) ?
M1 ag: inactive; M1 antag: inactive; CHO-K1 Ca antag: inactive; CHO-K1 Ca PAM: inactive; M1 PAM: inactive; CHO-K1 Ca ag: inactive

How did Cc1cc(NCCCCCCCNc2cc(C)nc3cc([N+](=O)[O-])ccc23)c2ccc([N+](=O)[O-])cc2n1 do in these assays?
M1 ag: inactive; M1 antag: 34; CHO-K1 Ca antag: inactive; CHO-K1 Ca PAM: inactive; M1 PAM: inactive; CHO-K1 Ca ag: inactive

Results for Cc1ccc(S(=O)(=O)CCC(=O)NCCN2C(=O)S/C(=C/c3ccc(F)cc3)C2=O)cc1 ?
M1 ag: inactive; M1 antag: inactive; CHO-K1 Ca antag: 26; CHO-K1 Ca PAM: inactive; M1 PAM: inactive; CHO-K1 Ca ag: inactive

Results for COc1cc(O)c(C(CC(=O)N2CCOCC2)c2ccc3c(c2)OCO3)c(OC)c1 (centres undefined) ?
M1 ag: inactive; M1 antag: 36.1; CHO-K1 Ca antag: inactive; CHO-K1 Ca PAM: inactive; M1 PAM: inactive; CHO-K1 Ca ag: inactive

How did CC1(C(=O)NS(=O)(=O)c2ccccc2OC(F)(F)F)CCN1C(=O)Cc1ccccc1 (centres undefined) do in these assays?
M1 ag: inactive; M1 antag: inactive; CHO-K1 Ca antag: inactive; CHO-K1 Ca PAM: inactive; M1 PAM: inactive; CHO-K1 Ca ag: inactive

How did O=c1ccc2c(-c3ccccc3)c3ccc(O)cc3oc-2c1 do in these assays?
M1 ag: active; M1 antag: 104; CHO-K1 Ca antag: 93; CHO-K1 Ca PAM: inactive; M1 PAM: inactive; CHO-K1 Ca ag: 533

What do the screens show for `C[C@@H](NC(=O)Cn1cnc2c(NCc3ccccc3)ncnc21)c1cccc2ccccc12`?
M1 ag: 48; M1 antag: inactive; CHO-K1 Ca antag: inactive; CHO-K1 Ca PAM: inactive; M1 PAM: inactive; CHO-K1 Ca ag: inactive

What do the screens show for `NNC(=O)c1ccc(CN2C(=O)c3cccc4cccc2c34)cc1`?
M1 ag: 34; M1 antag: inactive; CHO-K1 Ca antag: inactive; CHO-K1 Ca PAM: inactive; M1 PAM: inactive; CHO-K1 Ca ag: inactive

What do the screens show for `CCOC(=O)c1sc(-c2ccc(OC)cc2)cc1N`?
M1 ag: inactive; M1 antag: inactive; CHO-K1 Ca antag: 28; CHO-K1 Ca PAM: inactive; M1 PAM: inactive; CHO-K1 Ca ag: inactive

How did Cc1ccc(C(=O)OCC(=O)NC(=O)c2ccc(C(C)(C)C)cc2)c(O)c1 do in these assays?
M1 ag: inactive; M1 antag: 33.5; CHO-K1 Ca antag: inactive; CHO-K1 Ca PAM: inactive; M1 PAM: inactive; CHO-K1 Ca ag: inactive

What do the screens show for `N#C/C(=C\Nc1ccc2cn[nH]c2c1)c1nc(-c2ccccc2)cs1`?
M1 ag: inactive; M1 antag: inactive; CHO-K1 Ca antag: inactive; CHO-K1 Ca PAM: inactive; M1 PAM: inactive; CHO-K1 Ca ag: inactive

What do the screens show for `Cc1ccccc1S(=O)(=O)NC(=O)C1(C)CCN1C(=O)CCc1ccc(Cl)cc1Cl` (centres undefined)?
M1 ag: inactive; M1 antag: inactive; CHO-K1 Ca antag: inactive; CHO-K1 Ca PAM: inactive; M1 PAM: inactive; CHO-K1 Ca ag: inactive

How did CCN(CC)c1ccc(C(=O)NNC(=O)CCNC(=O)c2ccccc2)cc1 do in these assays?
M1 ag: inactive; M1 antag: inactive; CHO-K1 Ca antag: inactive; CHO-K1 Ca PAM: inactive; M1 PAM: inactive; CHO-K1 Ca ag: inactive

How did CC12CCC(O)CC1=CCC1C2CCC2(C)c3[nH]ncc3CC12 (centres undefined) do in these assays?
M1 ag: inactive; M1 antag: inactive; CHO-K1 Ca antag: inactive; CHO-K1 Ca PAM: inactive; M1 PAM: inactive; CHO-K1 Ca ag: inactive

How did CCOC(=O)N1CCN(C(=O)c2cc(Cl)c(Cl)cc2C(=O)O)CC1 do in these assays?
M1 ag: 31.6; M1 antag: inactive; CHO-K1 Ca antag: inactive; CHO-K1 Ca PAM: inactive; M1 PAM: inactive; CHO-K1 Ca ag: inactive

Results for Oc1ccc(-c2n[nH]c(C(F)(F)F)c2-c2ccccc2)c(O)c1 ?
M1 ag: inactive; M1 antag: 41.5; CHO-K1 Ca antag: 27.9; CHO-K1 Ca PAM: inactive; M1 PAM: inactive; CHO-K1 Ca ag: inactive

What do the screens show for `O=C(CN(C(=O)c1csnn1)c1ccc(F)cc1)NCCc1ccccc1`?
M1 ag: inactive; M1 antag: inactive; CHO-K1 Ca antag: inactive; CHO-K1 Ca PAM: inactive; M1 PAM: inactive; CHO-K1 Ca ag: inactive

Results for CC1(c2ccc3c(c2)OCCO3)NC(=O)N(CC(=O)Nc2ccccc2F)C1=O (centres undefined) ?
M1 ag: inactive; M1 antag: inactive; CHO-K1 Ca antag: 30; CHO-K1 Ca PAM: inactive; M1 PAM: inactive; CHO-K1 Ca ag: inactive

How did O=C(Cn1c(C(F)(F)F)nc2ccccc21)N/N=C/c1ccco1 do in these assays?
M1 ag: inactive; M1 antag: inactive; CHO-K1 Ca antag: inactive; CHO-K1 Ca PAM: inactive; M1 PAM: inactive; CHO-K1 Ca ag: 17

How did COc1ccc(CCNC(=O)c2ccccc2NC(=O)CN2CCN(c3ccccc3O)CC2)cc1 do in these assays?
M1 ag: inactive; M1 antag: 28; CHO-K1 Ca antag: inactive; CHO-K1 Ca PAM: inactive; M1 PAM: inactive; CHO-K1 Ca ag: inactive

How did Fc1cccc(Cc2noc(CN3CCCN(C4Cc5ccccc5C4)CC3)n2)c1 do in these assays?
M1 ag: inactive; M1 antag: 93; CHO-K1 Ca antag: inactive; CHO-K1 Ca PAM: inactive; M1 PAM: inactive; CHO-K1 Ca ag: inactive

What do the screens show for `CN(C(=O)COC(=O)c1ccc(S(=O)(=O)N2CCCCCC2)cc1)c1ccccc1`?
M1 ag: inactive; M1 antag: inactive; CHO-K1 Ca antag: inactive; CHO-K1 Ca PAM: inactive; M1 PAM: inactive; CHO-K1 Ca ag: inactive

Results for CC(C)(C)S(=O)(=O)N1Cc2cc(CO)cc(CCO)c2[C@@H]1CCO ?
M1 ag: inactive; M1 antag: inactive; CHO-K1 Ca antag: inactive; CHO-K1 Ca PAM: inactive; M1 PAM: inactive; CHO-K1 Ca ag: inactive
